Assay results taken from PubChem BioAssay.

Assay: small-molecule binders of probe aNOTCH2, primary screen, biochemical, small-molecule microarray, 635/667 nm fluorescence (AID 1121);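 also: score merges feature fluorescence read at 667 nm with its signal to noise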
Settings: higher = more signal

SMILES | composite z-score
C[C@@H](c1ccccc1)N1C(=O)[C@H]2[C@H]3[C@H](O)[C@H](O)CC(=NOC[C@@H](O)COCc4ccco4)[C@@H]3CC[C@H]2C1=O | -0.185
COc1ccc(O[C@H]2C=C[C@@H](c3ccccc3)O[C@@H]2COC(=O)CCC(C)=NOCC[C@@H]2C=C[C@H](OC(C)=O)[C@@H](COC(C)=O)O2)cc1 | -0.0028
O=C1[C@H]2[C@H]3[C@H](O)[C@H](O)CC(=NOC[C@@H](O)COCc4ccco4)[C@H]3CC[C@H]2C(=O)N1c1cccc(Oc2ccccc2)c1 | -0.133
COC(=O)CC=C[C@@H](C)[C@@H](C=NO[C@@H](C)c1cc(-c2c(C)cc(C)cc2C)no1)OC | -0.156
COc1ccc(COC(=O)NN=C2C[C@@H](O)[C@@H](O)[C@@H]3[C@@H]4C(=O)N(Cc5ccc6c(c5)OCO6)C(=O)[C@@H]4CC[C@@H]23)cc1 | 0.015
C[C@@H]1CCC2C(=O)N(Cc3ccccc3)C[C@@H](O)CN2[C@H]1c1ccc(Br)cc1 (stereo partly specified) | -0.176
